Bioassay records: PubChem BioAssay, National Center for Advancing Translational Sciences (NCATS)
Cruzain inh Det: blocks cruzain activity in presence of Triton detergent | purified cruzain, Z-FR-AMC fluorescence, 0.01% Triton | Potency, µM, for the others: max response, negative = inhibition, usual class: inhibitors | actives 0.43% (n = 200,000);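 further: plate controls were neutral wells for no effect and buffer without enzyme for full effect; nearly all actives have a fitted effect of over 40% in size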
Target sequence (P25779 123-467 limits assumed): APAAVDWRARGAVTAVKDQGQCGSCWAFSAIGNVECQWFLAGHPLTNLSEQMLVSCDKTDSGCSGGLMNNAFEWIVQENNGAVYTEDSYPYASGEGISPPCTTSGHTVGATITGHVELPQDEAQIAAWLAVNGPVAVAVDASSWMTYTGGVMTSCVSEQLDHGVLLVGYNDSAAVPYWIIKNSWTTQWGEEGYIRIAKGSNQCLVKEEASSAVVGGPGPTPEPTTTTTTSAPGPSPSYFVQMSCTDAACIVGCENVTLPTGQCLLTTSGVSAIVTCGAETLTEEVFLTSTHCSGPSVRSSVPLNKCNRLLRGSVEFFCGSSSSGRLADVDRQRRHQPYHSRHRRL
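Detergent-containing run (0.01% Triton X-100) in acetate buffer pH 5.5 with 5 mM DTT: enzyme at 1.5 nM final, 15 min compound preincubation at room temperature, then 2 uM Z-FR-AMC substrate. Activity taken as 60 s fluorescence increase at 360/450 nm.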
Cruzain inh noDet: blocks cruzain activity in detergent-free assay; P25779; purified cruzain, Z-FR-AMC fluorescence, no detergent; Potency, µM, for inactives: max response, negative = inhibition, usual class: inhibitors; actives 2.3% (n = 200,000); AID 1476;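 further: plate controls were enzyme without inhibitor for no effect and buffer without enzyme for full effect; nearly all actives have a fitted effect of over 40% in size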
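Detergent-free condition (0.00005% Triton X-100) in acetate buffer pH 5.5 with DTT. 1.5 nM enzyme and compound were pre-mixed 15 min, then 2 uM Z-FR-AMC substrate added; reaction progress from fluorescence change between first and third reads (60 s).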
Active calls of the source: *; ? = inconclusive; ! = a repeat was not active. A selection: hits, their analogues and other compounds. The true share with any hit is near 2.6%. The call rests on the fitted dose curve; in most records, active means well fitted curve in the direction sought with a large enough effect; inconclusive means small, poorly fitted or top-dose-only effect, or another doubt; inactive means no such curve, though single readings can be large; an effect the other way counts as inactive or inconclusive. Potency means the concentration at half of the fitted maximal effect.

SMILES | Cruzain inh Det | Cruzain inh noDet
COc1cc(/C=N/NC(=S)Nc2cccc(C(=O)O)c2)cc(OC)c1OC | -11.5% | -5.1%
CC(Sc1nnc(NCc2ccccc2)s1)C(=O)Nc1ccc2c(c1)C(=O)c1ccccc1C2=O (stereo not drawn) | -9.1% | 31.6µM*
Cn1c(=O)c(=O)n(C)c2cc(N3CCCC3)c(NC(=O)c3ccc(C(C)(C)C)cc3)cc21 | -4.6% | -3.8%
Cc1cccc(-c2nnc(SCc3cc(=O)c4cccc(Cl)c4[nH]3)n2C)c1 | 0.3% | -11.2%
CCOC(=O)C1CCN(C(=O)Nc2ccc3nc(-c4ccco4)c(-c4ccco4)nc3c2)CC1 | 14.1µM* | ?
O=C1C2=C(Nc3ccccc3SC2c2ccc(Cl)c(Cl)c2)c2ccccc21 (stereo not drawn) | -2.2% | 10µM*
Nc1ccc(C(=O)N2CCCC2)cc1 | -1.4% | 3.8%
Cc1nc(-c2cccc(S(=O)(=O)N3CCCCCC3)c2)cs1 | -8.8% | -11.5%
CCc1ccccc1NC(=O)Cn1c(=O)n(-c2ccc(C)c(C)c2)c(=O)c2oc3ccccc3c21 | -0.2% | 4.5%
CCCCOC(=O)c1c(C)oc2c1cc(NS(=O)(=O)c1cc(OC)ccc1OC)c1ccccc12 | -1.3% | 12.6µM*
CCc1ccc(CNC(=O)c2nn(-c3ccc(OC)c(Cl)c3)c(=O)c3c2c2ccccc2n3C)cc1 | -0.5% | 3.9%
CCc1c(C)sc2c1CCN(C(=O)Nc1cc(C)ccc1OC)C2c1ccc(F)cc1 (stereo not drawn) | 0.0% | ?
CCOC(=O)c1ccc(NC(=O)c2cc3sccc3n2Cc2ccc(Cl)cc2)cc1 | 1.8% | 10µM*
O=C1N/C(=N\N=C\c2cccs2)SC1Cc1ccc(Cl)cc1 (stereo not drawn) | -5.7% | 2.51µM*
Cc1ccc2onc(CNC(=O)NCc3ccccc3)c2c1 | -1.3% | -10.4%
COc1ccc(OCCSCc2nnc(NC(=O)Nc3ccc(Cl)cc3)s2)cc1 | -2.1% | 12.6µM*
CC[C@@]1(O)CC2CN(CCc3c([nH]c4ccccc34)[C@](C(=O)OC)(c3cc4c(cc3OC)N(C)C3[C@@](O)(C(=O)OC)C(OC(C)=O)[C@]5(CC)C=CCN6CC[C@@]43C65)C2)C1 (stereo partly drawn) | 0.6% | 17.4%
Cc1cc(C)c(NC(=O)C(C)n2nc(C)c3sc4ccccc4c3c2=O)c(C)c1 (stereo not drawn) | -2.9% | -8.6%
CC(=O)N1CCc2cc(S(=O)(=O)NC(C(=O)Nc3ccc(C)cc3C)C(C)C)ccc21 (stereo not drawn) | -1.4% | -9.6%
Cc1nn(-c2ccccc2)c(N2CCCC2)c1/C=N/NC(=O)c1cc(-c2ccccc2)nc2ccccc12 | -5.3% | 3.98µM*
CN(C)c1nc(N)nc(Nc2ccccc2C#N)n1 | -1.0% | 7.0%
Cn1cc(Cl)c(C(=O)OCC(=O)Nc2nc(-c3ccc(Br)cc3)cs2)n1 | -5.7% | 31.6µM*
COc1ccc(OC)c(C2C=C(C34CC5CC(CC(C5)C3)C4)NC(=S)N2)c1 (stereo not drawn) | -2.1% | 25.1µM*
O=C(Nn1c(O)c(C=C2N=c3ccccc3=N2)sc1=S)c1ccccc1Cl | -13.2% | -28.8%
Nc1cnn([C@@H]2O[C@H](CO)[C@@H](O)[C@H]2O)c(=O)n1 | 5.0% | -2.3%
SMILES | Cruzain inh Det | Cruzain inh noDet
COc1ccc(CCNC(=O)c2nc(SCc3ccc(C)cc3)ncc2Cl)cc1OC | 0.8% | ?
Cc1cc(NC(=O)COC(=O)[C@H](Cc2c[nH]c3ccccc23)NC(=O)c2ccc(F)cc2)no1 | 14.1µM* | ?
Cc1cc([N+](=O)[O-])ccc1-c1ccc(C2Nc3ccccc3C(=O)N2O)o1 (stereo not drawn) | -5.4% | 20µM*
Cc1ccc(Cn2cc(S(=O)(=O)c3ccc(Cl)cc3)c(=O)c3cc(F)ccc32)cc1 | 0.4% | ?
COc1ccc2[nH]c3c(NCc4ccco4)ncnc3c2c1 | 17.8µM* | ?
O=C1NC(=S)S/C1=C\c1ccc(SCc2ccco2)o1 | 15.8µM* | ?
O=C(CCSCc1cnn(-c2ccccc2)c1-n1cccc1)NCc1ccccc1F | -5.9% | 2.9%
Cc1ccc(-n2c(=O)c3oc4ccccc4c3n(Cc3ccccc3F)c2=O)cc1C | 0.6% | -2.2%
Cc1ccc(OCC(=O)Nc2ccc(-c3nc4ccc(C)cc4o3)cc2)cc1 | 1.0% | 25.1µM*
Cc1nc(C)c(CCNC(=O)c2cccc(Cl)c2)s1 | ? | -28.6%
CC(Sc1nnc(Nc2ccccc2)s1)C(=O)NC1CCCc2ccccc21 (stereo not drawn) | -10.3% | -12.5%
CN(C(=O)CSc1nnc(-c2ccccc2F)o1)C1CCCCC1 | 0.6% | -10.2%
CN(C)c1ccc(C2(c3ccc(N(C)C)cc3)OC(=O)c3cc(N(C)C)ccc32)cc1 | -5.2% | 25.1µM*
CN1c2cccc3cccc(c23)N(C)C1c1cccs1 | -0.9% | -4.6%
c1ccc(-c2cc(-c3nnc4n3N=C(c3ccc5ccccc5c3)CS4)[nH]n2)cc1 | -3.2% | 25.1µM*
Cc1cccc(NC(=O)c2cc(S(=O)(=O)N3CCN(c4ccccc4F)CC3)ccc2F)c1C | 1.4% | -1.6%
O=C(NCCCc1nc2ccccc2n1Cc1ccc(F)cc1)C1CCCCC1 | -6.5% | -5.8%
COc1ccc(C)cc1N(C(=O)c1cccc(F)c1)c1nc2ccccc2s1 | -7.2% | ?
CCOC(=O)c1ccc(NC(=O)C2Cc3ccccc3CN2S(=O)(=O)c2ccc(Cl)cc2)cc1 (stereo not drawn) | -3.9% | -21.4%
Cc1cccc(C)c1NC(=O)c1nc(S(C)(=O)=O)ncc1N(Cc1ccc(F)cc1)Cc1ccco1 | -4.7% | -5.7%
CC(C)CCN1CC(O)=C(c2nc(-c3ccc(Cl)cc3)cs2)C1=N | 1.6% | 25.1µM*
O=C1CCCC(=O)N1c1ccc(Oc2ccc(Cl)cc2)cc1 | -4.2% | -0.6%
CCOC(=O)c1c(NC(=O)C2CCCN(S(=O)(=O)c3ccc(C)cc3)C2)sc2c1CCCC2 (stereo not drawn) | 0.3% | 15.8µM*
Cc1nc2c(C(=O)NCc3ccccc3Cl)c[nH]n2c(=O)c1Cc1cccc(Cl)c1 | -21.1% | -19.7%
COc1ccccc1-c1nc(NC2CC2)c2ccccc2n1 | -10.7% | -4.2%
SMILES | Cruzain inh Det | Cruzain inh noDet
COc1ccccc1/C=N/NC(=O)c1ccccc1NS(=O)(=O)c1ccc(C)cc1 | -8.4% | -0.6%
Cc1ccccc1NC(=O)c1ccc2c(c1)c(C)c(C)n2Cc1ccccc1 | 0.2% | -20.4%
CCOC(=O)c1c(C)oc2nc(C)nc(NCCCN3CCN(c4cccc(C)c4)C(C)C3)c12 (stereo not drawn) | 0.0% | -1.6%
CC1=C(/C=C/C(C)=C/C=C/C(C)=C/C(=O)Nc2ccc(O)cc2)C(C)(C)CCC1 | -4.5% | 15.8µM*!
CSc1ccc(CCNC(=O)C2CCN(c3nc4ccccc4nc3C(F)(F)F)CC2)cc1 | 1.7% | 4.3%
Cc1ccc(-n2c3c(c(=O)[nH]c2=O)C(NC(=O)c2ccccc2F)(C(F)(F)F)C(=O)N3)cc1C (stereo not drawn) | -1.1% | -6.2%
c1csc(C2Nc3cccc4cccc(c34)N2)c1 | -8.1% | 7.94µM*
O=C(CCn1cnc2onc(-c3ccc(F)cc3)c2c1=O)N1CCN(c2cccc(Cl)c2)CC1 | -7.6% | -13.6%
